# Source: PubChem BioAssay AID1159580 (chemical genetic matrix, 2015)
# Screen size: about 5,500 compounds; about 2,000 (36%) were called active. About 18% were inconclusive and are not listed. The list shows a part of the results. Unmarked numbers belong to inactive results. Cut-off read from the data, not from the text of the source: active = normalized growth mostly below about 0.91 (no sharp cut-off); inconclusive = no clear call, values can overlap the other calls; inactive = mostly above about 0.92.
# Experiment: chemical genetic growth profiling, strain panel (AID 1159580);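 note: tested at 20 µM; growth read once vehicle control cultures reached saturation at 30 °C; 1 = growth at the plate median or of vehicle wells; lower values mean less growth of the strain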
# Conditions: S. cerevisiae deletion strains, growth OD
smiles,measurement,setting,value
CN(C/C=C/C#CC(C)(C)C)Cc1cccc2ccccc12,normalized growth,"locus YAL021C, strain ccr4, stronger effect = lower value",0.121 (active)
same,normalized growth,"locus YAL026C, strain drs2, stronger effect = lower value",0.0882 (active)
same,normalized growth,"locus YAL030W, strain snc1, stronger effect = lower value",0.334 (active)
same,normalized growth,"locus YBL061C, strain skt5, stronger effect = lower value",0.256 (active)
same,normalized growth,"locus YBR009C, strain hhf1, stronger effect = lower value",0.293 (active)
same,normalized growth,"locus YBR023C, strain chs3, stronger effect = lower value",0.254 (active)
same,normalized growth,"locus YBR171W, strain sec66, stronger effect = lower value",0.793 (active)
same,normalized growth,"locus YBR231C, strain swc5, stronger effect = lower value",0.423 (active)
same,normalized growth,"locus YBR279W, strain paf1, stronger effect = lower value",0.376 (active)
same,normalized growth,"locus YCL011C, strain gbp2, stronger effect = lower value",0.228 (active)
same,normalized growth,"locus YCL016C, strain dcc1, stronger effect = lower value",0.334 (active)
same,normalized growth,"locus YCL061C, strain MRC1, stronger effect = lower value",0.478 (active)
same,normalized growth,"locus YCL069W, strain vba3, stronger effect = lower value",0.283 (active)
same,normalized growth,"locus YCR088W, strain abp1, stronger effect = lower value",0.498 (active)
same,normalized growth,"locus YDL005C, strain med2, stronger effect = lower value",0.246 (active)
same,normalized growth,"locus YDL040C, strain nat1, stronger effect = lower value",0.528 (active)
same,normalized growth,"locus YDR001C, strain nth1, stronger effect = lower value",0.573 (active)
same,normalized growth,"locus YDR069C, strain doa4, stronger effect = lower value",0.567 (active)
same,normalized growth,"locus YDR137W, strain rgp1, stronger effect = lower value",0.492 (active)
same,normalized growth,"locus YDR159W, strain sac3, stronger effect = lower value",0.512 (active)
same,normalized growth,"locus YDR195W, strain ref2",1.34 [resistant] (active)
same,normalized growth,"locus YDR297W, strain sur2, stronger effect = lower value",0.398 (active)
same,normalized growth,"locus YDR334W, strain swr1, stronger effect = lower value",0.492 (active)
same,normalized growth,"locus YDR335W, strain msn5, stronger effect = lower value",0.219 (active)
same,normalized growth,"locus YDR392W, strain spt3, stronger effect = lower value",0.163 (active)
same,normalized growth,"locus YEL003W, strain gim4, stronger effect = lower value",0.311 (active)
same,normalized growth,"locus YEL037C, strain rad23, stronger effect = lower value",0.372 (active)
same,normalized growth,"locus YEL061C, strain CIN8 (second series), stronger effect = lower value",0.444 (active)
same,normalized growth,"locus YER015W, strain faa2, stronger effect = lower value",0.384 (active)
same,normalized growth,"locus YER016W, strain bim1, stronger effect = lower value",0.484 (active)
same,normalized growth,"locus YER111C, strain swi4, stronger effect = lower value",0.417 (active)
same,normalized growth,"locus YER155C, strain BEM2 (second series), stronger effect = lower value",0.469 (active)
same,normalized growth,"locus YFR010W, strain ubp6, stronger effect = lower value",0.457 (active)
same,normalized growth,"locus YGL167C, strain pmr1, stronger effect = lower value",0.909 (active)
same,normalized growth,"locus YGL173C, strain kem1, stronger effect = lower value",0.488 (active)
same,normalized growth,"locus YGL227W, strain vid30, stronger effect = lower value",0.536 (active)
same,normalized growth,"locus YGL240W, strain doc1, stronger effect = lower value",0.459 (active)
same,normalized growth,"locus YGL253W, strain hxk2, stronger effect = lower value",0.208 (active)
same,normalized growth,"locus YHR013C, strain ard1, stronger effect = lower value",0.241 (active)
same,normalized growth,"locus YHR027C, strain rpn1, stronger effect = lower value",0.442 (active)
same,normalized growth,"locus YHR030C, strain SLT2, stronger effect = lower value",0.471 (active)
same,normalized growth,"locus YHR079C, strain IRE1, stronger effect = lower value",0.792 (active)
same,normalized growth,"locus YHR142W, strain chs7, stronger effect = lower value",0.174 (active)
same,normalized growth,"locus YJL092W, strain hpr5, stronger effect = lower value",0.468 (active)
same,normalized growth,"locus YJL095W, strain BCK1 (second series), stronger effect = lower value",0.0681 (active)
same,normalized growth,"locus YJL095W, strain BCK1, stronger effect = lower value",0.472 (active)
same,normalized growth,"locus YJL115W, strain asf1, stronger effect = lower value",0.664 (active)
same,normalized growth,"locus YJL129C, strain trk1, stronger effect = lower value",0.351 (active)
same,normalized growth,"locus YJL154C, strain vps35, stronger effect = lower value",0.649 (active)
same,normalized growth,"locus YJL164C, strain tpk1, stronger effect = lower value",0.215 (active)
same,normalized growth,"locus YJL166W, strain qcr8, stronger effect = lower value",0.266 (active)
same,normalized growth,"locus YJL187C, strain SWE1, stronger effect = lower value",0.272 (active)
same,normalized growth,"locus YJR066W, strain TOR1, stronger effect = lower value",0.683 (active)
same,normalized growth,"locus YKL160W, strain elf1, stronger effect = lower value",0.296 (active)
same,normalized growth,"locus YKR026C, strain gcn3, stronger effect = lower value",0.452 (active)
same,normalized growth,"locus YKR091W, strain srl3, stronger effect = lower value",0.626 (active)
same,normalized growth,"locus YLL001W, strain dnm1, stronger effect = lower value",0.37 (active)
same,normalized growth,"locus YLL026W, stronger effect = lower value",0.283 (active)
same,normalized growth,"locus YLL041C, strain sdh2, stronger effect = lower value",0.462 (active)
same,normalized growth,"locus YLR027C, strain aat2, stronger effect = lower value",0.225 (active)
same,normalized growth,"locus YLR113W, strain HOG1, stronger effect = lower value",0.807 (active)
same,normalized growth,"locus YLR221C, strain rsa3, stronger effect = lower value",0.25 (active)
same,normalized growth,"locus YLR258W, strain gsy2, stronger effect = lower value",0.285 (active)
same,normalized growth,"locus YLR262C, strain YPT6 (second series), stronger effect = lower value",0.397 (active)
same,normalized growth,"locus YLR320W, strain mms22, stronger effect = lower value",0.189 (active)
same,normalized growth,"locus YLR342W, strain FKS1, stronger effect = lower value",0.513 (active)
same,normalized growth,"locus YLR357W, strain rsc2, stronger effect = lower value",1.11
same,normalized growth,"locus YLR370C, strain arc18, stronger effect = lower value",0.405 (active)
same,normalized growth,"locus YLR384C, strain iki3, stronger effect = lower value",0.635 (active)
same,normalized growth,"locus YML120C, strain ndi1, stronger effect = lower value",0.325 (active)
same,normalized growth,"locus YMR058W, strain fet3, stronger effect = lower value",0.281 (active)
same,normalized growth,"locus YMR125W, strain sto1, stronger effect = lower value",0.533 (active)
same,normalized growth,"locus YMR129W, stronger effect = lower value",0.361 (active)
same,normalized growth,"locus YMR205C, strain PFK2, stronger effect = lower value",0.532 (active)
same,normalized growth,"locus YMR231W, strain pep5, stronger effect = lower value",0.188 (active)
same,normalized growth,"locus YNL071W, strain lat1, stronger effect = lower value",0.209 (active)
same,normalized growth,"locus YNL183C, strain NPR1, stronger effect = lower value",0.808 (active)
same,normalized growth,"locus YNL209W, strain ssb2, stronger effect = lower value",0.395 (active)
same,normalized growth,"locus YNL248C, strain rpa49, stronger effect = lower value",0.378 (active)
same,normalized growth,"locus YNL322C, strain KRE1 (second series), stronger effect = lower value",0.506 (active)
same,normalized growth,"locus YNR049C, strain mso1, stronger effect = lower value",0.562 (active)
same,normalized growth,"locus YOR001W, strain rrp6, stronger effect = lower value",0.26 (active)
same,normalized growth,"locus YOR070C, strain gyp1, stronger effect = lower value",0.166 (active)
same,normalized growth,"locus YOR080W, strain dia2, stronger effect = lower value",0.516 (active)
same,normalized growth,"locus YOR083W, strain WHI5, stronger effect = lower value",0.369 (active)
same,normalized growth,"locus YOR106W, strain vam3, stronger effect = lower value",0.187 (active)
same,normalized growth,"locus YOR231W, strain MKK1, stronger effect = lower value",0.769 (active)
same,normalized growth,"locus YOR265W, strain rbl2, stronger effect = lower value",0.432 (active)
same,normalized growth,"locus YOR270C, strain vph1, stronger effect = lower value",0.192 (active)
same,normalized growth,"locus YOR290C, strain snf2, stronger effect = lower value",0.305 (active)
same,normalized growth,"locus YPL051W, strain arl3, stronger effect = lower value",0.199 (active)
same,normalized growth,"locus YPL078C, strain atp4, stronger effect = lower value",0.373 (active)
same,normalized growth,"locus YPL106C, strain sse1, stronger effect = lower value",0.444 (active)
same,normalized growth,"locus YPL240C, strain hsp82, stronger effect = lower value",0.334 (active)
same,normalized growth,"locus YPL256C, strain CLN2, stronger effect = lower value",0.81 (active)
